# Reference: PubChem BioAssay AID1240 (Sanford-Burnham Center for Chemical Genomics, 2008)
# Hit rate of the full screen: of about 50,000 compounds, about 800 (1.6%) showed an effect of 50% or more. Only a selection was taken, and strong results are over-represented in it overall.
# Target: Bcl-2-like protein 10 (Homo sapiens) (UniProt Q9HD36)
# Test: TR3 peptide-Bcl-B binding displacers, biochemical primary FP assay, phenotype converters (AID 1240);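 further: 0% = Bcl-B with tracer peptide and DMSO and 100% = tracer peptide lacking Bcl-B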
# Settings: GST-Bcl-B / FITC-TR3 peptide fluorescence polarization; stronger effect = higher value; compound at 3.75 mg/L
# Sequence of Bcl-2-like protein 10 (Homo sapiens) (Q9HD36 whole entry, looked up): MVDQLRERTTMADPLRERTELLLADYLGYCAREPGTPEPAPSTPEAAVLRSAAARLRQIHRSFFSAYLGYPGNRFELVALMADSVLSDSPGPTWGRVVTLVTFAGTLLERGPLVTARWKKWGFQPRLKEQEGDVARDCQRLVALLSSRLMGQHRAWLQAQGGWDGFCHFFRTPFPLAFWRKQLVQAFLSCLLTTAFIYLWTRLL
row,SMILES,displacement
1,CCOC(=O)COc1ccc2cc(-c3nc4ccccc4[nH]3)c(=O)oc2c1,7.3%
2,Cc1ccc(-c2nc3ccccc3o2)cc1NC(=O)COc1ccccc1[N+](=O)[O-],-7.1%
3,COc1ccc(C2C(C(=O)OC(C)C)=C(C)N=c3s/c(=C\c4cc(OC)ccc4OC)c(=O)n32)cc1 (stereo not drawn),6.4%
4,COc1cc(OC)c(/C=C2/SC(NC(C)=O)=NC2=O)cc1Br,138%
5,CN(C)c1ccc(C2/C(=C(\O)c3ccc(F)cc3)C(=O)C(=O)N2CCCCCC(=O)O)cc1 (stereo not drawn),9.1%
6,O=C1NC(=O)N(c2ccccc2)C(=O)/C1=C\c1ccc(-c2cccc([N+](=O)[O-])c2)o1,39.3%
7,COc1cc(C2OCC3(CO)C(C)C=C(C)C2C3C)ccc1O (stereo not drawn),16.4%
8,O=C(N/N=C/c1ccccc1Cl)c1ccccn1,-9.6%
9,COc1cc([N+](=O)[O-])ccc1-c1ccc(/C=C(/C#N)C(=O)Nc2cccc(Br)c2)o1,92.4%
10,Nc1cccc2c1C(=O)c1c(N)cccc1C2=O,-4.2%
11,O=C(/C=C\c1ccc(-c2cc(Cl)ccc2Cl)o1)c1ccccc1,24.9%
12,CCOc1ccc(N2C(=O)CC(SC(=NC)Nc3ccc4c(c3)OCO4)C2=O)cc1 (stereo not drawn),-6.7%
13,Cn1c(/C=C/c2ccc([N+](=O)[O-])cc2)nc2ccccc2c1=O,2.9%
14,O=C1c2cccc3c(N4CCCCC4)ccc(c23)C(=O)N1c1ccc(Cl)cn1,25.4%
15,COc1cc(OC)c(OC)cc1CNc1cccc(C)c1,4.3%
16,O=C1S/C(=C\c2ccc(Br)o2)C(=O)N1c1ccc(Cl)c(Cl)c1,-3.9%
17,Cc1ccc2nc(-c3ccc(OCC(=O)N/N=C/c4ccc([N+](=O)[O-])o4)cc3)cc(-c3ccccc3)c2c1,-16.7%
18,Cc1cc(C)c(/C(O)=C/c2nc3ccccc3oc2=O)c(C)c1,13.8%
19,CCOC(=O)C1=C(C)N=c2s/c(=C\c3ccc(NC(C)=O)cc3)c(=O)n2C1c1ccc(OC)c(OC)c1 (stereo not drawn),88.9%
20,O=C(NCC1CCCO1)c1ccc(C2SCC(=O)N2Cc2ccccc2)cc1 (stereo not drawn),-12.3%
21,COc1ccccc1N1C(=O)c2cccc3c(N4CCN(C)CC4)ccc(c23)C1=O,157%
22,CC(=O)Nc1cccc(-c2nc3cc(C)ccc3o2)c1C,99.7%
23,Cc1ccc(C2OC3(C(=O)c4ccccc4C3=O)C(c3cccc(Cl)c3)C23C(=O)c2ccccc2C3=O)cc1 (stereo not drawn),2%

row,SMILES,displacement
1,CCOc1cc(-c2ccc(OC)cc2)[o+]c2c1ccc1ccccc12,6.2%
2,CN(C)N1C(=O)c2ccc3c4c(ccc(c24)C1=O)CC3,6.4%
3,CN(C)/C=C/C=C1C(=O)OC(C)(C)OC1=O,0.3%
4,CC(C)C1=NN2C(=N)/C(=C/c3cc(Cl)ccc3OCc3ccccc3)C(=O)N=C2S1,-7.4%
5,O=C1NC(=O)N(c2ccccc2)C(=O)/C1=C\c1ccc(-c2ccccc2Cl)o1,42.6%
6,OC(COCc1ccc2c(c1)OCO2)CN1CCC(Cc2ccccc2)CC1 (stereo not drawn),0.1%
7,O=C(Nc1ccc(Cl)c(C(F)(F)F)c1)c1cccs1,-5.7%
8,c1ccc(Oc2cccc(CSc3nnnn3-c3ccccc3)c2)cc1,1%
9,O=C(Oc1ccc(/C=N/O)cc1)c1ccc(Br)cc1,1.6%
10,CCC1=NN(C(=O)c2ccncc2)C(O)(c2ccc(Br)cc2)C1 (stereo not drawn),10.2%
11,O=C(COc1ccc2ccc(=O)oc2c1)OCc1ccccc1,10.9%
12,O=C(NC(=S)Nc1ccc2oc(-c3ccccc3)nc2c1)c1ccccc1,-10.6%
13,O=C(Nc1ccccc1C(=O)NCCCn1ccnc1)c1ccccc1,83.5%
14,CCOC(=O)C1=NNC2C(=O)N(c3ccc(C)c(C)c3)C(=O)C12 (stereo not drawn),4.5%
15,Cc1ccc(C(=O)N/C(=C/c2ccc(Br)cc2)C(=O)NN)cc1,-31.6%
16,COc1ccc(Cc2nc(-c3ccc(Cl)cc3)no2)cc1OC,1.1%
17,CCOC(=O)c1ccc(N/C=C/C(=O)c2ccc(Cl)cc2)cc1,59.8%
18,O=c1[nH]c(=O)n(-c2ccccc2F)c(O)c1C=Nc1ccc(Cl)cc1,-1.4%
19,CCOC(=O)C(Cc1cc(C)c(CC(C(=O)OCC)C(=O)OCC)cc1C)C(=O)OCC,-8.7%
20,COc1ccc(/C(C)=N/NC(=O)CN(c2ccc(C)cc2)S(=O)(=O)c2ccccc2)cc1OC,3.8%
21,CN(C)c1ccc(C=Nn2cnnc2)cc1,-7.2%
22,O=[N+]([O-])c1ccc(/C=N/c2nc3c(s2)CCCC3)cc1,6.6%
23,O=c1/c(=C\c2cccc(OS(=O)(=O)c3cccc([N+](=O)[O-])c3)c2)sc2nc3ccccc3n12,101%

row,SMILES,displacement
1,COc1ccc(-n2c(O)c(/C=C3\C=CC=N3)c(=O)[nH]c2=O)cc1,85.4%
2,Brc1ccc(CN2CCN(C3CCN(Cc4ccccc4)CC3)CC2)cc1,-15.5%
3,Cc1c(NC(=O)/C=C/c2cn(-c3ccccc3)nc2-c2ccc(F)cc2)c(=O)n(-c2ccccc2)n1C,12.2%
4,CCN1C(=O)c2cccc3c(NC(=O)c4cccs4)ccc1c23,-29.9%
5,CC1=NNC(=O)C1CC(=O)N/N=C/c1ccc(O)cc1 (stereo not drawn),-5.3%
6,COc1ccc(/C=C2\SC(=S)N(C(C)C)C2=O)cc1,-3.9%
7,Cc1cc(/C=C2/NC(=S)NC2=O)c(-c2ccccc2)n1-c1ccccc1,-14.7%
8,CCOc1ccc2nc(NC(=O)c3ccccc3O)sc2c1,-1%
9,N#C/C(=C/c1ccc(O)cc1)C(=O)Nc1cccc(Br)c1,-32.7%
10,O=c1c(-c2cccs2)[n+]([O-])c2ccccc2n1O,69.4%
11,Cc1[nH]c(=O)c(C(=O)/C=C/c2ccccc2Cl)c2c1CCCC2,11%
12,O=c1ccc([N+](=O)[O-])ccc1Nc1ccccn1,58.1%
13,COc1ccc(NC(=O)CN2C(=O)/C(=C/c3cccc(Br)c3)SC2=S)cc1,11.6%
14,Cc1c(NC(=O)/C=C/c2ccccc2)c(=O)n(-c2ccccc2)n1C,2.7%
15,O=C(/C=C/c1cccc([N+](=O)[O-])c1)Nc1ccc(-c2nc3ncccc3o2)cc1,45.3%
16,COc1ccccc1N1C(=O)NC(=O)/C(=C/c2c(OC)ccc3ccccc23)C1=O,1.1%
17,CC(Oc1ccc2oc(-c3ccccc3)c(C(=O)O)c2c1)C(=O)O (stereo not drawn),59.2%
18,Cc1cc([N+](=O)[O-])ccc1-c1ccc(C(=O)Nc2ccc3oc(-c4ccccc4)nc3c2)o1,116%
19,CCOC(=O)C1=C(C)N=c2s/c(=C\c3c[nH]c4ccccc34)c(=O)n2C1c1cccc(OC)c1 (stereo not drawn),32.8%
20,COc1ccc(CN=Cc2c(O)n(-c3ccc(OC)cc3)c(=O)[nH]c2=O)cc1,-3.4%
21,O=S(=O)(Nc1ccc(SC(F)F)cc1)c1cccc2cccnc12,1.7%
22,COC(=O)c1ccc(-c2ccc(/C=C3/SC(=S)N(c4ccccc4)C3=O)o2)cc1,12.6%
